# According to PubChem BioAssay AID909 (National Center for Advancing Translational Sciences (NCATS), 2007):
# This is one part of the list. Entries that show only a call come without a potency. Records with an inconclusive call do not appear. The source made the active and inactive calls. The call rests on the fitted dose curve; in most records, active means well fitted inhibition curve with a large enough effect in the main read-out, with a control signal flat; inconclusive means small, poorly fitted or top-dose-only effect, or a change in a side signal; inactive means no such curve, though single readings can be large or run the other way.
# Biological target: Caspase-7 (Homo sapiens) (UniProt P55210)
# Assay: Concentration-Response Counterscreen for Redox Active Inhibitors of Caspase-7: Catalase
# Settings: Caspase-7 Ac-DEVD-AFC fluorescence rate, catalase buffer; series mostly up to 57.5 µM
# Source text: NIH Molecular Libraries Screening Centers Network [MLSCN] NIH Chemical Genomics Center [NCGC] MLSCN Grant: 1 X01 MH078950-01 PI Name: Dr. James Wells, Dr. Enrique Perez-Paya, Dr.Janice Williams, Dr. Dennis Wolan, a person NCGC Assay Overview: The caspases (Cysteine Aspartyl Protease) comprise a related family of 14 dimeric proteases that are critical mediators of apoptosis (programmed cell death) and inflammation. The caspases represent an important class of drug targets for stroke, ischemia, cancer and inflammatory diseases. […] One goal of this project was to identify compounds that act as allosteric inhibitors via stabilizing the procaspase form of the enzyme. […] After initiation of the assay with substrate the plates were rapidly read using an automated robotic system (Kalypsys, Inc.) to maintain consistent timing. […]
# NCGC Assay Protocol Summary: Caspase 7 was prepared in buffer (50 mM HEPES pH 7.5, 50 mM KCl, 200 mM NaCl, 50 units/well catalase (from bovine liver, Sigma cat#100), 0.1% CHAPS) at a concentration of 66.6 nM and 3 uL was dispensed to all wells using black solid Kalypsys 1536-well plates. […] The plates were then exposed using 405 nm excitation/520 nm emission filters for 4 sec and read at 20 sec intervals for 3 min. […]
# Chain of Caspase-7 (Homo sapiens) (P55210 24-198 limits assumed): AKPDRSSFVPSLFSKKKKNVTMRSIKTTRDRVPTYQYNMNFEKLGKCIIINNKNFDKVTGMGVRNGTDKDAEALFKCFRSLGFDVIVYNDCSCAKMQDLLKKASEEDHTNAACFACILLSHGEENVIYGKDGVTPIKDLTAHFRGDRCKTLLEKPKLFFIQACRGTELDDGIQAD
# Chain of Caspase-7 (Homo sapiens) (P55210 207-303 limits assumed): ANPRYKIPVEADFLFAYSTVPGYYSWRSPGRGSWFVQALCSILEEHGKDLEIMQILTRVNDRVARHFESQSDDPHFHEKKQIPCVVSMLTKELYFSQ
row,SMILES,Potency
1,CCN1C(=O)/C(=C2/Sc3ccccc3N2CCCS(=O)(=O)O)SC1=S,inactive
2,N#CC1=C(N)Oc2cc(O)ccc2C1C1CCCCC1 (configuration not stated),31.6 µM (active)
